Reference: PubChem BioAssay (NCI)
Several values for one entry are separate records, joined by “and”; a condition that tells them apart may be missing. Identical values can stand only once. About 83,000 compounds went through this panel and 20% of them were active in at least one assay; those are over-represented in the sample as a whole.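 Compound tested at a single concentration for 48 hours in 96-well plates; a percent growth value below 10 was scored as active.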 Unmarked numbers belong to inactive results. Activity calls are given as the source filed them.

Assays:
Test in all cases: NCI-60 one-dose screen, 48 h (100 = growth as untreated, 0 = no growth, -100 = all killed)
Details in all cases: 10 µM unless noted
DU-145 prostate = system: DU-145 prostate
K-562 leukemia = system: K-562 leukemia
MALME-3M melanoma = system: MALME-3M melanoma
MDA-MB-231 breast = system: MDA-MB-231 breast
RXF 393 renal = system: RXF 393 renal
SF-268 CNS = system: SF-268 CNS
SF-295 CNS = system: SF-295 CNS
SF-539 CNS = system: SF-539 CNS
UACC-257 melanoma = system: UACC-257 melanoma
M14 melanoma = system: M14 melanoma

SMILES	growth (DU-145 prostate)	growth (K-562 leukemia)	growth (MALME-3M melanoma)	growth (MDA-MB-231 breast)	growth (RXF 393 renal)	growth (SF-268 CNS)	growth (SF-295 CNS)	growth (SF-539 CNS)	growth (UACC-257 melanoma)	growth (M14 melanoma)
COc1ccc2c(c1)oc1c(C)c3c(c(C)c12)C(=O)N(Nc1ccccc1)C3=O	97.4%	101%	99.5%	105%	116%	100%	97.1%	95.1%	109%	95.3%
Cc1nc2sc(C(=O)Nc3cccc4ccccc34)c(N)c2cc1C(=O)/C=C/c1ccccc1	-3.16% (active)	12%	34%	-16.2% (active)	-87.2% (active)	9.83% (active)	-30.7% (active)	-20.1% (active)	68.9%	-15.3% (active)
CCCCn1c(C(=O)c2c[nH]c3ccccc23)n[nH]c1=S	104%	76.1%	111%	96.4%	107%	96.9%	103%	102%	94.8%	92.4%
CC/C=C\C/C=C\C[C@H](O)C/C=C1/C(=O)C=C[C@@H]1C/C=C\CCCC(=O)OC	6.78% (active)	3.6% (active)	-5.8% (active)	-5.48% (active)	-58.2% (active)	8.53% (active)	-8.95% (active)	1.23% (active)	-13.9% (active)	-23% (active)
O=C(CCCCCCCCC(=O)N/N=C\c1ccccc1O)N/N=C\c1ccccc1O	26.7%	16.4%	15.1%	38.1%	31.1%	14.6%	36%	16.7%	20.2%	-9% (active)
O=C(Nc1ncc(Cc2cccc(C(F)(F)F)c2)s1)c1ccc(-n2cnnn2)cc1	60.3%	21%	62.6%	96.9%	103%	55.4%	32.2%	47.9%	46.8%	41.4%
Cc1cc(N2CCN(CC(=O)Nc3ccc4c(ccn4Cc4ccccc4)c3)CC2)nc(N2CCCCCC2)n1	71.5%	14.8%	18.2%	28.2%	28.7%	72.9%	44.4%	69.4%	42.8%	-7.84% (active)
O=C(CCl)n1nnnc1Cc1ccccc1	110%	83.4%	106%	92.9%	112%	106%	90.7%	92.2%	88.7%	98.6%
CC[C@@H]1NC(=O)[C@H]([C@H](O)[C@H](C)C/C=C/c2ccc(CN3C(=O)C(C)=C(C)C3=O)cc2)N(C)C(=O)[C@H](C(C)C)N(C)C(=O)[C@H](CC(C)C)N(C)C(=O)[C@H](CC(C)C)N(C)C(=O)[C@@H](C)NC(=O)[C@H](C)NC(=O)[C@H](CC(C)C)N(C)C(=O)[C@H](C(C)C)NC(=O)[C@H](CC(C)C)N(C)C(=O)CN(C)C1=O	73.9%	70%	88.2%	71.5%	80%	71%	69.4%	86.9%	69.4%	60%
c1ccc(Cc2cccc[n+]2C(c2ccccc2)c2ccccc2)cc1	68.9%	33%	23%	68.2%	93.3%	64.9%	73.6%	56.6%	7.44% (active)	59.8%
Cc1nc2sc(C(=O)Nc3cccc4ncccc34)c(N)c2cc1C(C)O (stereo not given)	109%	28.8%	74.5%	76.1%	70.1%	87.7%	59.8%	82.4%	75.9%	62%
CCN1CCN(C(=O)[C@]23CC[C@@H](C)[C@H](C)[C@@H]2C2=CC[C@@H]4[C@@]5(C)CCC(=O)C(C)(C)[C@@H]5CC[C@@]4(C)[C@]2(C)CC3)CC1	41.5%	2.78% (active)	-85.7% (active)	-28.6% (active)	-6.14% (active)	39.7%	24.8%	-79.8% (active)	-23.9% (active)	-41.6% (active)
COc1ccc(/C(C)=C(\c2ccc(OCCN3CCOCC3)cc2)c2ccc(OC(=O)C3CCCCC3)cc2)cc1	95.7%	89.2%	97.7%	111%	121%	101%	103%	94.7%	112%	102%
Cc1ccc(NC(=O)c2ccc(CN3CCN(C)CC3)cc2)cc1Nc1nccc(-c2cccnc2)n1	85.6% and 88.2%	2.02% (active)	114% and 79.6%	88.8% and 81.3%	94.3% and 69.3%	104% and 74.5%	84.9% and 66.4%	75.5% and 38.2%	97.2% and 29.6%	113% and 82.7%
O=C([C@H]1C[C@H]1c1ccc(S(F)(F)(F)(F)F)cc1)N1CCN(c2cc(Cl)ccc2C(F)(F)F)CC1	104%	74.2%	89.7%	97.2%	91.8%	90.2%	92.6%	107%	94.9%	90.7%
O=C1C(=C(O)c2ccccc2)C(=O)c2ccccc21	104%	95.4%	103%	107%	135%	95.2%	105%	100%	108%	102%
O=C(Cn1cc(CN2CCN(c3ccnc4cc(Cl)ccc34)CC2)nn1)Nc1cccc([N+](=O)[O-])c1	100%	68.8%	102%	64.8%	77.2%	84.6%	100%	88.7%	98.3%	103%
COc1ccc2c(c1)c(-c1nc(-c3c[nH]c4c(Cl)nccc34)cs1)cn2C	90%	90.8%	117%	52.2%	83.2%	111%	97.2%	89.7%	100%	90.8%
COC(=O)c1[nH]nc(OC)c1C1(C(C#N)c2nc3ccccc3s2)CCCc2ccccc21 (stereo not given)	108%	92.4%	101%	79.9%	117%	101%	97.5%	106%	101%	95.2%
Nc1nc(N)c2c(n1)NC(c1cccc(Nc3ccnc4cc(C(F)(F)F)ccc34)c1)CC(c1ccc(F)cc1)=N2 (stereo not given)	63.8%	9.19% (active)	53.2%	44.8%	42.8%	52.2%	49.2%	73.8%	74.8%	27.7%
CC(=NCc1ccccc1)c1ccc(O)cc1O	112%	96.6%	93.8%	96.9%	122%	101%	123%	97.8%	88.1%	104%
CC[C@H](C)[C@H](NC(=O)[C@H](CCCCN)NC(=O)[C@H](CCCCN)NC(=O)[C@@H](NC(=O)[C@@H](NC(=O)[C@@H](N)Cc1cnc[nH]1)[C@@H](C)CC)[C@@H](C)CC)C(=O)N[C@@H](CCCNC(=N)N)C(=O)N[C@H](C(=O)N[C@@H](Cc1c[nH]c2ccccc12)C(=O)N[C@@H](Cc1ccc(O)cc1)C(=O)N[C@@H](CCCNC(=N)N)C(=O)N[C@@H](CCCCN)C(=O)N[C@@H](C)C(=O)N[C@@H](Cc1c[nH]c2ccccc12)C(=O)N[C@@H](Cc1cnc[nH]1)C(=O)N[C@H](C(=O)N[C@@H](CC(C)C)C(=O)NCC(=O)N[C@@H](CCCCN)C(=O)N[C@H](C(N)=O)C(C)C)C(C)C)[C@@H](C)O	30.7%	67.9%	4.7% (active)	10.9%	23.4%	-12.7% (active)	24.5%	-12.2% (active)	67.8%	-12% (active)
COc1ccc(Nc2nn3c(SCC(=O)c4ccc(C)cc4)nnc3s2)cc1	101%	83.5%	98.7%	91.7%	97.1%	100%	100%	107%	108%	99.2%
